Screens deposited in PubChem BioAssay by several laboratories.
This is a sample that favours compounds with a hit; in the whole collection about 3% have one here.
HIF-2a block – blocks HIF-2a reporter activity; 786-0 RCC cells HIF-2a reporter, luciferase luminescence, overnight; inhibition, % at 18.8 µM; 0.72% of 360,000 active;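 active = inhibition of the luminescence signal of 40% or more relative to plate controls, in a single-dose primary screen at 18.75 µM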
EBV LMP1 NFkB – inhibitors of Epstein-Barr LMP1-induced NF-kappaB reporter; 0.69% of 350,000 active; inhibition, % at 12.5 µM; AID 504558; LMP1-induced NF-kappaB luciferase reporter cells, luminescence; in the data active = inhibition above about 41%
Peg3 promoter – inhibitors of Peg3 promoter; HeLa PEG-Prom luciferase reporter, luminescence, overnight; inhibition, % at 20 µM; 1.7% of 360,000 active;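 active = inhibition of at least 50% at 20 µM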
KKLEB cytotox – reduces viability of KKLEB cystic fibrosis airway cells. KKLEB CF airway cells viability, ATPlite luminescence, overnight; stronger effect = lower value; cells stimulated with P. aeruginosa culture filtrate. activity change (cytotoxicity), % at 5 µM. 0.36% of 360,000 active. AID 602141;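 active = corrected activity change at or below -50% at 5 µM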
MITF TRPM1 inh – MITF TRPM1 promoter inhibition in SK-MEL-5 cells. SK-MEL-5 TRPM1 promoter luciferase, 24 h. inhibition, % at 12.5 µM. 0.83% of 330,000 active;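 active = mean inhibition across replicates of 60% or more, whatever share of single replicates reaches that level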
CF NFkB block – cystic fibrosis NF-kB activation inhibition; KKLEB NF-kB-GFP reporter, PAF-induced, GFP fluorescence overnight; inhibition, % at 5 µM; 0.86% of 360,000 active;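 active = at least 50% inhibition at 5 µM, scaled per plate between neutral and stimulator controls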;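 also: PAF is a Pseudomonas aeruginosa culture filtrate used as stimulus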
Of the large screens only hits and unclear results are named; the others gave an inactive call.

CCN1CCN(C2=C(NS(=O)(=O)c3ccc(C)cc3)C(=O)c3ccccc3C2=O)CC1	MITF TRPM1 inh 70
Clc1ccc2nc(-c3ccc4c(c3)OCO4)cn2c1	EBV LMP1 NFkB 60
Oc1c(C(Nc2nccs2)c2ccc(C(F)(F)F)cc2)ccc2cccnc12 (stereo not drawn)	HIF-2a block 87, EBV LMP1 NFkB 73, Peg3 promoter 68, MITF TRPM1 inh 80
O=C(NCCCN1CCCC1)c1cc2c(Cl)nc3ccccc3c2s1	none
COc1ccc(-c2sc(Nc3ccccc3)n[n+]2C)c(C)c1C	none
Cc1ccc(-n2nnnc2Sc2nc([N+](=O)[O-])nn2C)c(C)c1	MITF TRPM1 inh 73.1
CC(C)C[C@@H](CNCC(=O)[C@H](Cc1ccccc1)NC(=O)c1[nH]cnc1C(=O)N[C@H](CN)CC(C)C)NC(=O)c1nc[nH]c1C(=O)N[C@@H](CC(=O)O)C(=O)O	none
COc1ccc(CN2C(=O)c3cccnc3C2Nc2cc(Cl)ccc2OC)cc1 (stereo not drawn)	EBV LMP1 NFkB 66
CC(C)(C)c1ccc2cccc(F)c2n1	none (no result: EBV LMP1 NFkB, MITF TRPM1 inh)
C=C1C(=O)[C@]23C[C@H]1CCC2[C@@]1(C)C(C[C@@H]3O)[C@](C)(C(=O)OC)CC[C@@H]1OC(C)=O (stereo partly drawn)	HIF-2a block 98, Peg3 promoter 102, KKLEB cytotox -100, CF NFkB block 89 (no result: EBV LMP1 NFkB, MITF TRPM1 inh)
O=c1cc(-c2ccccc2)[nH]n1-c1ccc([N+](=O)[O-])cc1	KKLEB cytotox -55, CF NFkB block 59
Cc1ccc2oc(/N=C(\N)NC(=O)C3CC3)nc2c1	none
CCOc1ccccc1CNC(=O)C1CCCN(c2nnc(C)c3c(C)n(-c4ccccc4)nc23)C1 (stereo not drawn)	Peg3 promoter 55, MITF TRPM1 inh 81
COCCNC(=O)C1CCCN(Cc2ccccc2F)CC1 (stereo not drawn)	none (no result: EBV LMP1 NFkB, MITF TRPM1 inh)
COc1ccc(/C=C/C(=O)OCC(=O)NC2CCCCCC2)cc1	none (no result: MITF TRPM1 inh)
CCOC(=O)c1c(N)sc2c(OCC)c(Br)ccc12	none
Brc1cccc(-c2cnco2)c1	EBV LMP1 NFkB 56.2
COc1ccc(/C=N/N=C/c2ccc(OC)c(OC)c2)cc1OC	EBV LMP1 NFkB 44.3
C[C@@H]1CN([C@@H](C)CO)C(=O)CCCn2nncc2CO[C@@H]1CN(C)S(=O)(=O)c1cn(C)cn1	none (no result: MITF TRPM1 inh)
O=CNc1cc(-c2cccc(F)c2)cn2c(-c3ccc(F)c(Cl)c3)cnc12	none (no result: EBV LMP1 NFkB, MITF TRPM1 inh)
CCN1CCN(Cc2c(O)ccc3c2O/C(=C\c2ccccc2)C3=O)CC1	none
O=C1[C@H]2[C@@H](c3ccccc3)N[C@]3(CCCN(Cc4ccco4)C3=O)[C@H]2C(=O)N1Cc1ccccc1	none (no result: MITF TRPM1 inh)
Cc1cc(O)c(C(C)C)cc1N=Cc1ccc([N+](=O)[O-])cc1	none
O=C(O)c1cccc(N/N=C/c2cccc3ccccc23)c1	EBV LMP1 NFkB 48.1, MITF TRPM1 inh 80.9
O=C(Nc1nnc([C@@H]2C[C@H](O)[C@@H](CO)O2)s1)c1cccc2ccccc12	none (no result: EBV LMP1 NFkB, MITF TRPM1 inh)
C[C@@H]1CN([C@H](C)CO)C(=O)c2cc(C#CC3CCCCC3)cnc2O[C@H]1CN(C)Cc1cccnc1	none (no result: MITF TRPM1 inh)
CCCCCCCN(c1ccccc1)[C@@H]1C[C@H]2CCCC(=O)N3CC[C@@H](C1)[C@@H]23	Peg3 promoter 87
O=C(NC1CCCCC1)c1csnn1	EBV LMP1 NFkB 89
CCCCOc1ccc(C)cc1CN(CCO)CCO	none
COc1ccc(-n2nc3c(N4CCC(C(=O)NCCc5ccccc5C)CC4)nnc(C)c3c2C)cc1	Peg3 promoter 103, MITF TRPM1 inh 89
CC(C)C[C@H]1CN([C@@H](CC(C)C)CN2CCCC2CN2C(=S)NC[C@@H]2Cc2ccc(O)cc2)C(=S)N1CC1CCCCC1 (stereo partly drawn)	Peg3 promoter 71.6
COC(=O)C[C@@H]1C=C[C@H](NC(=O)c2ccccc2)[C@@H](CO)O1	none (no result: EBV LMP1 NFkB, Peg3 promoter, KKLEB cytotox, MITF TRPM1 inh, CF NFkB block)
CC/C(=N/Nc1cccc(C)c1)c1cnnc(SC)n1	KKLEB cytotox -52, CF NFkB block 55
Clc1ccccc1/C=N/NC1=Nc2cccc3cccc1c23	none
CC(=O)Nc1ccc(S(=O)(=O)NC2=C(N3CCN(C)CC3)C(=O)c3ccccc3C2=O)cc1	MITF TRPM1 inh 83
Cn1c(-c2ccccc2)c(C(=O)CCl)c2ccccc21	Peg3 promoter 55, KKLEB cytotox -86, MITF TRPM1 inh 92, CF NFkB block 98
